# Only some compounds are listed: those with a hit (about 13% of all), similar ones and a draw of the others.
# RAM network inh: inhibitors of the yeast RAM network, primary screen, dse1pr::URA3 reporter, 5-FOA selection | AID 868, 2007 | inhibition, % at 50 µM | hit rate 1.8% among 190,000 | S. cerevisiae dse1pr::URA3 reporter, 5-FOA growth OD615, 2 d; analog-sensitive cbk1-as2 kinase mutant strain;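 active means inhibition above a set limit, 3 SD over mean compound inhibition, cut at about 8.4% in these data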;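 further: 0% = DMSO-only wells with no growth and 100% = 10 µM 1-NA-PP1 full growth; inhibition rescues growth on 5-FOA so higher OD means more RAM inhibition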
# WT yeast gro inh: growth inhibition of WT strain, primary screen, mitochondrial fusion inhibitor project, WT and mutant strains, chemical genetic; AID 1362, 2008; mitochondrial fusion phenotypic screen; inhibition, % at 10 µM; hit rate 2.1% among 190,000; in the data active means inhibition above about 58%; tested in S. cerevisiae
# Lmaj promast: Leishmania major promastigote growth inhibition, primary screen | Leishmania major promastigotes, resazurin fluorescence viability | inhibition, % at 10 µM | hit rate 9% among 200,000; in the data active means inhibition above about 50%;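 further: promastigotes grown with compound for 44 hours at 28 °C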
# CHOP inh: inhibitors of CHOP promoter induction, primary screen, cell-based, unfolded protein response, luciferase reporter; hit rate 3.8% among 220,000; CHO-K1 CHOP-promoter luciferase, tunicamycin-induced, 15-18 h; inhibition, % at 10 µM; AID 2732, 2010;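 active means compounds that reduced the stress-induced luciferase reporter signal by more than about 70% of percent inhibition, limit read from the data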;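 further: 0% = tunicamycin plus vehicle and 100% = wells without tunicamycin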
# Starred values were filed as active, the others as inactive; · = no result given; ! = repeats disagree.
SMILES,RAM network inh,WT yeast gro inh,Lmaj promast,CHOP inh
Cc1cc(C)c(NC(=O)c2ccc(CN3CCc4ccccc4C3)cc2)c(C)c1,1.7,-17.4,73.5*,18.7
CCOc1c(Cl)cc(CNCC(C)C)cc1Cl,-0.1,15.7,67.7*,10.4
COc1ccc(CN2C(=O)c3cccc4cccc(c34)C2=O)cc1,·,·,·,23.1
O=C(CSc1nc2ccccc2c(=O)n1-c1ccccc1)NCc1ccc2c(c1)OCO2,4.0,-8.9,12.9,9.7
Cn1c(=O)n(C)c2cc([N+](=O)[O-])c(N3CCN(S(=O)(=O)c4ccc(C(C)(C)C)cc4)CC3)cc21,3.2,73.9*,70.2*,75.0*
C=CCc1c(C)nc(SC)nc1Nc1ccc(C(=O)O)cc1,1.8,-0.2,-3.4,11.8
Cc1ccccc1OCC(=O)NNC=O,1.5,3.7,-0.8,6.5
CN1C(=O)c2cccc(NCCCCCCN3C(=O)c4ccccc4C3=O)c2C1=O,5.1,8.4,-4.7,71.1*
CNCc1sccc1C,0.4,8.9,-2.8,15.0
COC(=O)c1ccccc1NC(=O)CNc1cc(Cl)ccc1N1CCOCC1,7.2,64.2*,79.7*,44.1
CCOc1cc(CNCc2ccccn2)cc(Cl)c1OCC,1.2,-32.6,2.4,14.0
Clc1cccc(Cl)c1COc1ccccn1,0.9,-2.5,-0.6,31.6
CN(C(=O)c1cc2nc(-c3ccco3)cc(C(F)(F)F)n2n1)C1CCCCC1,4.4,8.5,2.8,92.8*
Cn1c(C(=O)N2CCN(Cc3ccc4c(c3)OCO4)CC2)cc2sccc21,-0.5,-6.6,70.2*,31.5
Cc1c(NC2=C(Cl)C(=O)N(c3ccccc3Cl)C2=O)c(=O)n(-c2ccccc2)n1C,3.6,13.9,-5.9,15.5
COc1ccc(-c2cc(=O)c(C(=O)c3ccc(C)cc3)n[nH]2)cc1,2.0,-18.2,-4.2,7.5
CC(=O)OCC(OC(C)=O)C(OC(C)=O)C(OC(C)=O)C(=O)Nc1ccccc1 (stereo not given),1.4,-16.4,-2.6,4.5
CCc1ccc(NC(=S)N2CCCCCCC2)cc1,0.0,64.3*,55.9*,-37.0
O=C(Nc1cc(S(=O)(=O)N2CCCC2)ccc1OCC(F)(F)F)c1ccccc1F,2.4,3.0,-5.3,40.1
COc1cccc(NC(=S)NC2CC(C)(C)NC(C)(C)C2)c1,0.4,-14.8,1.2,7.5
CSCCC(NC(=O)c1ccoc1C)C(=O)O (stereo not given),2.0,-17.5,65.2*,7.7
NC(N)=N/N=C/c1cccc(Cl)c1Cl,0.6,32.7,100.5*,6.7
c1ccc(C2=NNC(=NC3CC3)SC2)cc1,2.2,30.1,-4.6,23.1
Fc1cccc(Cc2noc(CN3CCN(C4CCc5ccccc5C4)CC3)n2)c1 (stereo not given),0.4,26.3,89.5*,11.5
Cc1nnc2sc(SCC(=O)Nc3nccs3)nn2c1=O,2.5,1.6,92.0*,21.3
SMILES,RAM network inh,WT yeast gro inh,Lmaj promast,CHOP inh
CN(C)S(=O)(=O)Oc1cccc(C(=O)Nc2ccc(Cl)c(Cl)c2)c1,9.9*,16.7,-2.8,-0.3
Nn1c(SCC(=O)N2CCOCC2)nnc1C1CC1,2.4,-12.1,-7.3,-10.5
FC(F)(F)c1nnc(-c2ccccc2)nc1Oc1ccc(Cl)cc1Cl,2.2,4.7,-11.9,-61.3
CCCCn1c(SCC(=O)Nc2nnc(CC)s2)nc2ccccc2c1=O,5.4,-10.3,-3.4,27.5
COc1ccc(CNS(=O)(=O)c2ccc(C3CNC(=O)C3)cc2)cc1 (stereo not given),0.3,-13.8,0.0,5.7
O=C(O)[C@H]1NCCC[C@H]1C(=O)O,·,·,·,-1.9
Fc1ccc2[nH]c3c(N4CCN(c5ccccc5)CC4)ncnc3c2c1,1.4,27.1,21.7,60.8
O=[N+]([O-])c1nn(-c2ccc3c(c2)OCCO3)n(O)c1=NCc1ccc(F)cc1Cl,4.7,0.9,84.7*,-32.1
O=[N+]([O-])c1cc([N+](=O)[O-])c2c(=Nc3ccccc3)n(-c3ccccc3)n(O)c2c1,2.6,46.8,100.3*,-64.7
O=C(NN1C(=O)c2ccccc2NC1c1ccccn1)c1ccc([N+](=O)[O-])cc1 (stereo not given),1.3,14.9,27.2,-11.2
O=C(O)c1ccc2c(c1)C(=O)N(CCC1=CCCCC1)C2=O,1.8,-3.0,-6.2,-3.6
CCCCCNCc1ccc(Br)cc1,1.0,4.5,86.9*,25.8
CN(C(=O)CSc1nnc(-c2cccnc2)n1-c1ccccc1F)C1CCS(=O)(=O)C1 (stereo not given),0.4,-8.1,-7.6,-13.1
O=c1[nH][nH]c(-c2ccccc2O)c1C(C[N+](=O)[O-])c1ccc(Cl)cc1Cl (stereo not given),-0.8,-2.1,97.7*,3.3
COc1cccc(C2N(c3ccccc3)CCN2c2ccccc2)c1OC,0.6,-5.5,5.0,54.9
c1ccc2c(Nc3ccc4c(c3)OCCO4)c3c(nc2c1)CCCC3,2.0,13.0,98.9*,-15.7
Clc1cccc(Cl)c1Cn1c(-c2cccnc2Cl)nc2ccccc21,1.9,3.8,76.1*,11.4
FC(F)(F)c1cccc(N2CCN(C(=S)NC3CCCCC3)CC2)c1,3.1,-5.3,97.1*,60.6
Cc1ccc2nc(SCC(=O)Nc3ccc(C(N)=O)cc3)[nH]c2c1,4.2,-1.4,13.1,23.8
O=C(/C=C/c1cn(-c2ccccc2)nc1-c1cccnc1)N1CCCCC1,-1.6,2.3,11.8,-8.6
Cc1csc(SCC(=O)NC(C)c2ccc(F)cc2)n1 (stereo not given),0.1,1.2,-3.5,17.3
Cn1cnc([N+](=O)[O-])c1Oc1ccc2ccccc2c1,4.5,17.0,81.0*,0.8
O=C(COc1nc2ccccc2nc1N1CCOCC1)Nc1ccc(S(=O)(=O)N2CCCC2)cc1,1.6,11.2,66.7*,2.5
CCOc1ccc(N(CC(=O)NC(C(C)C)C(C)C)S(=O)(=O)c2ccc(OC)c(OC)c2)cc1,-0.2,1.8,26.1,4.1
C=CCn1c(SCc2nc3cc(C(=O)OC)ccc3c(=O)[nH]2)nc2sc(CC)cc2c1=O,0.9,1.6,58.7*,72.0*
SMILES,RAM network inh,WT yeast gro inh,Lmaj promast,CHOP inh
NC(=S)n1[nH]c(-c2ccc([N+](=O)[O-])cc2)c(N=Nc2cccc(Cl)c2)c1=O,1.8,74.7*,46.6,83.0*
CN(C)CCNC(=O)c1ccc(COc2ccc(Cl)cc2Cl)cc1,0.7,3.9,99.0*,-11.3
CCc1ccc(NC(=O)Cc2ccc(-n3cccc3)cc2)cc1,1.9,2.3,86.1*,32.6
Cc1nc(-c2cccc(NS(=O)(=O)c3cccc4ccccc34)c2)cs1,5.3,61.9*,6.4,52.5
COc1cccc2cc(C(C)N(CCCN3CCOCC3)C(=S)Nc3c(C)cccc3C)oc12 (stereo not given),0.8,5.4,53.3*,15.8
O=C(COc1ccccc1N1C(=O)C2C3C=CC(C3)C2C1=O)c1ccccc1 (stereo not given),·,·,·,6.2
O=C(c1ccco1)N(CCO)Cc1cc2cc3c(cc2[nH]c1=O)OCO3,0.8,-1.6,-3.5,-20.5
CCOc1ccc(-c2nn(-c3ccccc3)cc2/C=C(\C#N)S(=O)(=O)c2ccccc2)cc1C,6.4,-11.1,64.0*,21.1

# Screening results: PubChem BioAssay, several laboratories
